# PubChem BioAssay AID1259422 (The Scripps Research Institute Molecular Screening Center, 2018)
# Values joined by “and” are separate entries in the source; they are usually repeats but may differ in a detail not shown here. Identical values can stand only once. About 9,300 (1.5%) of roughly 640,000 compounds were called active. The sample as a whole holds a higher share of actives than the screen did. A number with no mark means an inactive call. Cut-off read from the data, not from the text of the source: active = inhibition above about 32%; inactive = the rest.
# Test: TEAD-YAP interaction inhibition, primary screen, TEAD-YAP interaction inhibitor project, luminescence, HEK-TIYL cells (AID 1259422);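 note: 0% = median of test compound wells and 100% = reference inhibitor wells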
# Conditions: TEAD-Gal4/YAP UAS-luciferase luminescence, at 9.12 µM, active compounds read high
row,SMILES,inhibition
1,CC(=O)Nc1cccc(-c2csc(C)n2)c1,-2.27%
2,CN1CCN(S(=O)(=O)c2ccc(Sc3ccc(Br)cc3)c(C(=O)O)c2)CC1,-2.07%
3,CCOc1ccc(/C=N/NC(=O)c2cc(C(C)(C)C)[nH]n2)c(O)c1,59.8% (active)
4,Cc1ccc(CN2C(=O)CCC2CCNCc2cc3c(cc2Cl)OCO3)cc1F (stereo not given),-1.93%
5,O=C(c1ccc2nc3ccc(Cl)cc3c(=O)n2c1)N1CCN(c2ccccc2)CC1,5.05%
6,Cc1noc(C)c1-c1nc(NC2CC2)c2ncn(-c3ccsc3)c2n1,41.4% (active)
7,Cc1cccc(Nc2nc(-c3ccc(I)cc3)cs2)c1,-33.1%
8,CCC(C)c1ccccc1NC(=O)C(C)Cl (stereo not given),-3.45%
9,COc1cccc(NC(=O)CSc2nc(O)c(C)c(=O)n2-c2ccc(F)cc2)c1,-6.67%
10,Clc1ccc(CN2CCC[C@H]2c2nc3ccc(-c4ccncc4)cc3[nH]2)cc1,-0.35%
11,CC(=O)Nc1ccc(N2C(=O)c3ccc4c5c(ccc(c35)C2=O)C(=O)N(c2ccc(NC(C)=O)cc2)C4=O)cc1,5.3%
12,COc1cccc(/C=N/Nc2ncc(C(F)(F)F)cc2Cl)c1O,49.5% (active)
13,Cc1nc(N)sc1-c1csc(Nc2ccc(O)cc2)n1,2.78%
14,CCn1c(N2CCC(C(=O)NCCc3ccc(O)cc3)CC2)nc2ccccc21,4.47%
15,O=C1Nc2cc(C(=O)N3CCN(c4ccccn4)CC3)ccc2Nc2ccccc21,11.1%
16,Cc1ccc(S(=O)(=O)N(CC(=O)N2CCCC2)c2ccc(Cl)cc2C)cc1,2.4%
17,CN(C)c1cccc(Nc2nc(NCCN3CCOCC3)c3ncn(-c4ccccc4)c3n2)c1,3.8%
18,COc1ccc(S(=O)(=O)Nc2ccc3oc(C)c(C(C)=O)c3c2)cc1,54.7% (active)
19,CCOC(=O)C1=C(C)N=c2s/c(=C/c3cc(Br)c(N4CCOCC4)o3)c(=O)n2C1c1ccc(OC)cc1 (stereo not given),4.11%
20,COc1ccc(C(=O)CSC2=C(C#N)C(c3cccs3)CC(=O)N2)cc1 (stereo not given),-82.2%
21,Cc1cc(C)cc(C(=O)NCC(=O)OCC(=O)NC(N)=O)c1,1.58%
22,CCc1ccc2oc(-c3ccc(NC(=O)c4ccccc4[N+](=O)[O-])cc3)nc2c1,-50.9%
23,O=C(NCCN1CCCCC1CO)c1ccc(OC2CCN(C(=O)C3CC3)CC2)cc1 (stereo not given),1.44%

row,SMILES,inhibition
1,CC1CCc2c(sc(NC(=O)c3ccccc3F)c2C(=O)N2CCOCC2)C1 (stereo not given),-2.16%
2,COc1ccc(NC(=O)c2ccc([N+](=O)[O-])o2)cc1OC,5.63%
3,COc1ccc(N2C(=O)CC(NNC(=O)c3ccccc3O)C2=O)cc1 (stereo not given),8.23%
4,CCN(CC)c1ccc2cc(-c3nnc(Nc4cc(Cl)ccc4OC)s3)c(=O)oc2c1,5.73%
5,COc1ccc(CN2CCN(Cc3cccnc3)CC2)cc1OCc1ccccc1,8.2%
6,COc1cccc(C2(NC(=O)CN3C(=O)NC4C3N(C)C(=O)N4C)CCCC2)c1 (stereo not given),4.87%
7,COc1ccc([N+](=O)[O-])cc1C1=N/C(=C/c2ccc(C(C)C)cc2)C(=O)O1,1.78%
8,COc1ccc(-c2nc3ncnc(NCCc4ccc(O)cc4)c3[nH]2)cn1,58.2% (active)
9,CCn1c(=O)cc(SCC(=O)Nc2nc(C)cs2)c2ccccc21,-2.9%
10,Fc1ccc(CSc2nc(NCc3ccccc3)c3ccccc3n2)cc1,-9.53%
11,CCc1ccccc1-n1c(SCC(=O)Nc2nc(C)cs2)nnc1-c1cccnc1,56.8% (active)
12,COc1ccc(C2CC(=O)C3=C(C2)Nc2ccccc2NC3c2cccc(Cl)c2)cc1 (stereo not given),1.54%
13,COC(=O)CSc1nnc(-c2cccc(OC)c2)n1C,8.2%
14,C=CCOc1ccc(/C=C2\SC(=S)N(CCC(=O)O)C2=O)cc1,50.1% (active)
15,CCCOC(=O)C1=C(C)NC2=C(C(=O)CC(C)(C)C2)C1c1cccs1 (stereo not given),-1.04% and 6.64%
16,CCOC(=O)Cn1c(=O)oc2cc(S(=O)(=O)N3CCN(CC)CC3)ccc21,-3.33%
17,CSCCC(=O)Nc1ccc(Cl)cc1,2.57%
18,CCOc1ccccc1OCC(=O)NN,58.7% (active)
19,c1ccc2c(N3CCCCCC3)nc(CN3CCCCC3)nc2c1,3.64%
20,COc1ccc(S(=O)(=O)Oc2ccc(C=O)cc2)cc1,12.9%
21,Cc1cc(N2CCCC2)nc(Nc2ccc(NC(=O)c3c(F)cccc3Cl)cc2)n1,42% (active)
22,COc1ccc(NC(=O)/C=C\c2cccc3ccccc23)c(OC)c1,2.51%
23,CN(C)c1nc(N)nc(CSc2ccccn2)n1,-4.14%

row,SMILES,inhibition
1,COc1ccccc1-c1cc(C(F)(F)F)nc(S(=O)(=O)CCCC(=O)Nc2sc(C(N)=O)c(C)c2C(=O)OC(C)C)n1,-2.08%
2,CCOC(=O)C1=C(C)NC2=C(C(=O)CC(c3ccccc3)C2)C1c1ccccn1 (stereo not given),11.1% and 10.6%
3,Cc1cccc(C(=O)NCc2nnc(SCC(=O)N3N=C(c4cccs4)CC3c3ccc(F)cc3)n2C)c1 (stereo not given),10.4%
4,CCOC(=O)CC(=O)CSc1nc2c(sc(=S)n2-c2ccc(Cl)c(C)c2)c(=O)n1-c1ccccc1OC,0.42%
5,Cc1nc(NC(=O)CSc2nnc(-c3ccccc3)n2C)sc1C,9.15%
6,Ic1ccc2ncnc(NCC3CCCO3)c2c1 (stereo not given),25.4%
7,COc1ccc2nc3c(nc2c1)C(=O)c1ccccc1C3=O,-19.6%
8,O=c1oc2ccccc2cc1-c1nnc(Nc2cccc3ccccc23)s1,-25.6%
9,Cc1ncn(-c2ccc(Nc3nccc(-c4cc(C#N)cc(NC5CCN(C)CC5)c4)n3)cc2)n1,16.9%
10,COc1cccc(/C=N/N2CCN(Cc3ccc(C)cc3)CC2)c1,-0.53%
11,Cc1ccc(Nc2nc(-c3ccccn3)cs2)cc1C,49.9% (active)
12,Cn1ncc2c(NCc3cccnc3)ncnc21,3.93%
13,COc1cc(N2CCOCC2)ccc1Nc1cc(Nc2ccccc2-n2cccn2)c(C(F)(F)F)cn1,-8.57%
14,Cc1csc2nc(-c3ccc(NC(=O)COc4ccccc4)cc3)cn12,78.2% (active)
15,COC(=O)NCC(C)OC(=O)Nc1ccc(C)cc1 (stereo not given),-12.2%
16,Cc1csc(NC(=O)CSc2nnc(-c3cccnc3)o2)n1,-34.8%
17,O=c1oc2ccccc2cc1-c1nnc(-c2ccccc2)o1,-51.9%
18,CCOC(=O)C1CCN(Cc2cccc([N+](=O)[O-])c2)CC1,-8.78%
19,CCOC(=O)N1CCN(C(=O)CC2C(=O)NCCN2Cc2ccccc2C)CC1 (stereo not given),4.23%
20,Ic1ccc2ncnc(NCCc3ccccc3)c2c1,32.8% (active)
21,O=C(N/N=C/c1ccc([N+](=O)[O-])o1)c1cc(Cl)ccc1O,2.15%
22,OCCNc1nc(N2CCCC2CO)nc2c1ncn2-c1ccsc1 (stereo not given),14.6%
23,CCc1ccc(OCC(=O)Nc2nc(C)c(C)s2)c(Br)c1,77.7% (active)

row,SMILES,inhibition
1,CC(=O)Oc1ccc(C(=O)N(C(=O)c2ccc(OC(C)=O)cc2)c2cc(C)ccn2)cc1,47.4% (active)
2,COc1cccc(/C=N/NC(=O)CNc2cccc(C)c2)c1O,13.4%
3,Cc1cc(C)n(CCc2nc3c4ccccc4n(CC(N)=O)c(=O)n3n2)n1,4.04%
4,COc1cc(Nc2nc(-c3ccc(OC)c(OC)c3)nc3ccccc23)cc(OC)c1,43% (active)
5,CC12CC3(C)CC(O)(C1)CC(C(=O)c1ccccc1)(C2)C3,-1.77%
6,CCn1c(=O)cc(SCC(=O)Nc2cccc([N+](=O)[O-])c2C)c2ccccc21,-12.2%
7,O=C(CCCN1CCc2ccccc2C(O)(c2ccccc2)C1)c1ccc(F)cc1 (stereo not given),-4.26%
8,COC(=O)NNc1ncnc(N)c1[N+](=O)[O-],2.66%
9,Cc1cc(/C=C2/SC(=O)N(C)C2=O)c(C)n1-c1ccc(I)cc1,-24.8%
10,Cc1cccc(NC(=O)CC2SC(N)=NC2=O)c1C (stereo not given),3.13%
11,c1ccc(-n2nnnc2SCc2nc3ccccc3s2)cc1,-47.7%
12,COc1ccc(Nc2ccccc2)cc1,-22.2%
13,CN1CCN(c2ccc(NC(=O)c3cc(Br)cc(Br)c3O)cc2Cl)CC1,68% (active)
14,C=CCN1C(=O)S/C(=C/c2ccccc2F)C1=O,-54.7%
15,COc1ccc(C(=O)N/N=C/c2c(O)ccc3ccccc23)cc1,58.3% (active)
16,O=C(NCCOc1ccccc1)c1cnc(NCCCN2CCCC2=O)s1,-45.5%
17,Cc1nn(C(=O)N(C)c2ccccc2)c(C)c1Br,5%
18,COc1ccccc1NC(CNS(=O)(=O)c1ccc(Cl)cc1)c1ccccc1 (stereo not given),-1.96%
19,O=C(O)c1cc(N=Cc2cc(Br)cc(Cl)c2O)ccc1O,-2.5%
20,N#CC1=C(N)Oc2ccc3ccccc3c2C1c1ccc(F)cc1 (stereo not given),-0.56%
21,CC(Cc1ccco1)NC(=O)Nc1ccc2c(c1)OCO2 (stereo not given),-9.4%
